Measured values as given in PubChem BioAssay AID1851 (National Center for Advancing Translational Sciences (NCATS), 2009).
The whole screen tested about 16,000 compounds, of which about 5,800 (36%) were called active. Not shown: some 23% with an inconclusive outcome. The list shows a part of the results. Unmarked numbers belong to inactive results. Calls follow the shape of the dose curve; as a rule, active = well fitted curve in the direction sought with a large enough effect; inconclusive = small, poorly fitted or top-dose-only effect, or effect the other way; inactive = no such curve, though single readings can be large or run the other way.

Each compound was assayed against Cytochrome P450 2C19 (Homo sapiens) (UniProt P33261) (assay: Cytochrome panel assay with activity outcomes). Conditions: recombinant CYP, pro-luciferin dealkylation, luminescence, p450-cyp2c19; series mostly up to 57.1 µM.
% is scaled to controls: 0 for no effect and ±100 for the full control effect.

Cytochrome P450 2C19 (Homo sapiens), sequence (P33261 whole entry, looked up): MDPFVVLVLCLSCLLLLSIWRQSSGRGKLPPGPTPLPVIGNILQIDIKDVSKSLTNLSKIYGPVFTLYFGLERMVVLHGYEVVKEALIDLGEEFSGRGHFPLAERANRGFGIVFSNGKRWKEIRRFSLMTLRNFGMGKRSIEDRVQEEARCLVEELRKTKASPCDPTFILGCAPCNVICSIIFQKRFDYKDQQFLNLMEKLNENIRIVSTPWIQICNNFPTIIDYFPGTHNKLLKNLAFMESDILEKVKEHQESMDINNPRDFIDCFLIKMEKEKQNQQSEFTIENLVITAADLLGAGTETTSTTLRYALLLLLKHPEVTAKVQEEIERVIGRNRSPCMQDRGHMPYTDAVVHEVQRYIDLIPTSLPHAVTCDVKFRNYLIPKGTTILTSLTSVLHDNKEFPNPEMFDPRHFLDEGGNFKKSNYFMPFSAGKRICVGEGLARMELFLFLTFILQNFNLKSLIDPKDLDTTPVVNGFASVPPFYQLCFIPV

SMILES	activity, negative = inhibition	AC50
Clc1ccc(Sc2ccc(/C=N/n3cnnc3)o2)cc1	–	2.82 µM (active)
C[C@@H](C(=O)Cc1ccc2ccccc2c1)[C@@H]1C[C@@]1(C)[C@@H](NP(=O)(c1ccccc1)c1ccccc1)c1ccccc1	–	inactive
C#CCSc1nnc(-c2cc3c(C(F)(F)F)nn(C)c3s2)n1C	–	inactive
Cc1cc2c(nc1C)CCCCN2C[C@H](O)CN1CCCc2nc(-c3ccc(Br)cc3)ccc21	-10.8% [at 11.4 µM]	–
Cc1cccc(C(=O)c2ccccc2C(=O)O)c1O	–	inactive
CC(C)(C)C1CCc2c(C(=O)N/N=C/c3cccs3)csc2C1 (stereo not drawn)	–	6.31 µM (active)
COc1ccc2[nH]cc(CCNc3ncnc4ccc(-c5cccc(C#N)c5)cc34)c2c1	–	7.94 µM (active)
CCc1nnc(NC(=O)c2c(C)nn(-c3ccccc3)c2Cl)s1	–	20 µM (active)
COc1ccc(NC(=O)C23CC4CC(C2)CC(n2cnc(Br)n2)(C4)C3)c(C)c1	–	inactive
CC(=O)Nc1ccc(NC2=Nc3ccccc3N3C2=Nc2c(c(C)nn2-c2ccccc2)C3c2ccccc2)cc1 (stereo not drawn)	–	2 µM (active)
C(=C1/CCCC2=C1Nc1ncnn1C2c1ccccc1)/c1ccccc1 (stereo not drawn)	–	inactive
CC(=O)N1CCC2(CCN(Cc3ccccc3)CC2)CC1	–	inactive
O=C1C(=O)c2ccccc2C(O)=C1C1CCC(c2ccc(Cl)cc2)CC1 (stereo not drawn)	-17% [at 25.6 µM]	–
Cc1cn([C@H]2C[C@H](O)[C@@H](COC(N)=O)O2)c(=O)[nH]c1=O	35.3% [at 11.4 µM]	–
CCOc1ccc(-c2cc(CCCC(=O)NCCc3ccc(OC)c(OC)c3OC)no2)cc1	–	1.58 µM (active)
CN(Cc1ccco1)c1ccnc(-c2ccccc2C(F)(F)F)n1	–	7.94 µM (active)
COc1ccc(-c2nc3cnc(Oc4cccc(Cl)c4)nc3n(C[C@H]3CCCO3)c2=O)cc1	–	inactive
Cc1ccc2nc(SCc3nnc(-c4ccccc4[N+](=O)[O-])o3)c(C#N)cc2c1	–	0.794 µM (active)
N#Cc1ccccc1-c1ccc2ncnc(N3CCNCC3)c2c1	–	inactive
COC(=O)N1CCC[C@@]2(CCN(C(=O)Nc3cccc(C#N)c3)C2)C1	–	inactive
CN1CCc2c(sc3c2c(=O)n(-c2ccccc2)c2nncn32)C1	–	inactive

SMILES	activity, negative = inhibition	AC50
COc1ccccc1C(=O)Nc1cc2c(ccc3ccccc32)oc1=O	–	inactive
CCCS(=O)(=O)N1CCN(CC2CC=CCC2)CC1 (stereo not drawn)	–	3.98 µM (active)
CSc1ccc(CNc2ccc(Cl)cc2)cc1	–	0.02 µM (active)
COc1ccc(/C=N/OCc2nc3c4c(ncn3n2)Oc2ccc3ccccc3c2C4c2ccccc2)cc1 (stereo not drawn)	–	0.0794 µM (active)
CCCCN(CCCC)CCCOC(=O)c1ccc(N)cc1	–	inactive
CO[C@H]1COC(=O)C/C=C\[C@H](C)[C@@H](OC)COC(=O)[C@H](C)COC(=O)C/C=C\[C@@H]1C	9.22% [at 11.4 µM]	–
O=C1c2ccccc2C(=O)c2c1ccc(C(=O)O)c2-c1ccc2ccccc2c1	–	2.51 µM (active)
COc1ccc2[nH]cc(CCNc3ncncc3-c3ccccc3CN(C)C)c2c1	–	10 µM (active)
CC(CO)(CO)Nc1ncnc2ccccc12	1.8% [at 11.4 µM]	–
N[C@@H](Cc1ccc(O)c(O)c1)C(=O)O	–	inactive
CC(C)(CO)[C@H](O)C(=O)NCCCO	–	inactive
Cc1ccccc1-c1ccc2ncnc(N(C)C)c2c1	–	7.94 µM (active)
CCOC(=O)C(=CNc1cccc(C)c1C)C(=O)OCC	–	inactive
CCCCCCCCSc1nnc(CSc2nc3nc(C)cc(C)n3n2)o1	–	7.94 µM (active)
COc1cccc([C@@H]2Oc3ccc(OC)cc3/C(=N/O[C@@H](C)c3cn([C@H]4COC[C@H]4O)nn3)[C@@H]2O)c1	-35.4% [at 11.4 µM]	–
CO[C@]1(NC(=O)[C@H](C(=O)O)c2ccc(O)cc2)C(=O)N2C(C(=O)O)=C(CSc3nnnn3C)CO[C@H]21	–	inactive
CCOC(=O)C1=C[C@@]2(CC)CCCN3CCc4c(n1c1ccccc41)[C@H]32	–	inactive
O=C(NNC(=S)NC(=O)c1cccnc1)c1ccccc1	–	inactive
CC(C)(C)[C@@]1(O)CCN2C[C@@H]3c4ccccc4CCc4cccc(c43)[C@@H]2C1	–	inactive
COc1cccc(Cn2c(=O)c(-c3cccs3)nc3cnc(Nc4cccc(OC)c4)nc32)c1	–	inactive
NC(=O)N1c2ccccc2C=Cc2ccccc21	–	inactive

SMILES	activity, negative = inhibition	AC50
COc1cccc(N2CCN(C(=O)Nc3ccc4c(c3)NC(=O)CO4)CC2)c1	–	inactive
Cn1c(-c2ccc(F)cc2)cnc1NCc1ccc(F)cc1	–	2.51 µM (active)
O=C(CCCN1CCC(O)(c2cccc(C(F)(F)F)c2)CC1)c1ccc(F)cc1	–	inactive
O=C(NCCCn1ccnc1)c1ccc(Br)c(S(=O)(=O)N2CCOCC2)c1	–	17.8 µM (active)
CN(C)c1ccc(O)c2c1C[C@H]1C[C@H]3[C@@H](N(C)C)C(=O)C(C(N)=O)=C(O)[C@]3(O)C(=O)C1=C2O	–	inactive
COC(=O)[C@@H](NC(=O)Nc1ccc(C(C)=O)cc1)C(C)C	–	17.8 µM (active)
O=C(Nc1cccc(F)c1)N1CC2(CCN(C(=O)c3csnn3)CC2)C1	–	inactive
Nc1nc2c(c(=O)[nH]1)N(C=O)[C@H](CNc1ccc(C(=O)N[C@@H](CCC(=O)O)C(=O)O)cc1)CN2	–	inactive
Cn1cc(-c2nc3cnc(Oc4cccc(Cl)c4)nc3n(CCC#N)c2=O)c2ccccc21	–	inactive
CC(=O)ON(C(C)=O)S(=O)(=O)c1ccc(Cl)cc1	–	inactive
O=C1C[C@H]2C(=O)[C@@H]1[C@@H](C(=O)O)[C@H]2C(=O)O	-11.8% [at 11.4 µM]	–
O=C(O)/C=C\C(=O)Nc1ccccn1	14.6% [at 11.4 µM]	–
O=C(CSCc1ccccc1Cl)NNC(=O)c1ccccc1	–	5.01 µM (active)
COc1ccccc1CN1CC2(CCN(C(=O)c3ccncc3)CC2)C1	–	inactive
CC(C)CC(=O)N1CCC(O)(CS(=O)(=O)Cc2ccc(Cl)cc2)CC1	–	inactive
CN(Cc1ccco1)c1ncncc1-c1cccc(C#N)c1	–	20 µM (active)
O[C@@H](c1ccccc1)C1CCN(CCc2ccccc2)CC1	–	inactive
CCOC(=O)c1c(C)[nH]c(C)c1C(=O)COC(=O)c1cccc(S(=O)(=O)N(CC)CC)c1	–	0.447 µM (active)
CN(CC(=O)N1CCN(c2ccccc2)CC1)S(=O)(=O)c1cnc[nH]1	–	2.24 µM (active)
Cc1ccc2nc(N3CCN(S(=O)(=O)c4ccc5c(c4)OCCO5)CC3)c(C#N)cc2c1	–	2.51 µM (active)
CC(=O)Nc1nnc(S(N)(=O)=O)s1	2.11% [at 25.6 µM]	–
